Assay outcomes (PubChem)
VP16 counter = inhibits Gal4-VP16 luciferase reporter, ROR gamma counter-screen. Drosophila S2 Gal4-VP16 UAS-luciferase, luminescence, 20 h. Potency, µM (titrated, usually from 53.6 µM), most hits filed as inhibitors. AID 2546. 3.5% of 310,000 active;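 also: Gal4-VP16 expression switched on by copper sulfate through the metallothionein promoter; nearly all actives have a fitted effect of over 50% in size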
KinaseGlo FLuc = counter-screen: inhibitors of Kinase-Glo firefly luciferase | Q27757 | Kinase-Glo luciferase, ATP luminescence, 8 min | Potency, µM (series often up to 38.3 µM), most hits filed as inhibitors | 0.28% of 200,000 active | AID 1379; also: nearly all actives have a fitted effect of over 60% in size
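Kinase-Glo luciferase light output from ATP and luciferin was measured with 10 uM ATP, within the enzyme's linear range. Buffer: 50 mM imidazole pH 7.2, 50 mM KCl, 7 mM MgCl2, 0.01% Tween 20, 0.05% BSA; luminescence read after 8 min at ambient temperature.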
RORgamma inh = ROR gamma (mouse) transcription inhibition; P51450; Drosophila S2 Gal4-RORgamma UAS-luciferase reporter, 20 h; Potency, µM (top dose mostly 53.6 µM), most hits filed as inhibitors; 5.4% of 310,000 active; AID 2551; also: nearly all actives have a fitted effect of over 60% in size
Target sequence (P51450 whole entry, looked up, the tested form may be a part): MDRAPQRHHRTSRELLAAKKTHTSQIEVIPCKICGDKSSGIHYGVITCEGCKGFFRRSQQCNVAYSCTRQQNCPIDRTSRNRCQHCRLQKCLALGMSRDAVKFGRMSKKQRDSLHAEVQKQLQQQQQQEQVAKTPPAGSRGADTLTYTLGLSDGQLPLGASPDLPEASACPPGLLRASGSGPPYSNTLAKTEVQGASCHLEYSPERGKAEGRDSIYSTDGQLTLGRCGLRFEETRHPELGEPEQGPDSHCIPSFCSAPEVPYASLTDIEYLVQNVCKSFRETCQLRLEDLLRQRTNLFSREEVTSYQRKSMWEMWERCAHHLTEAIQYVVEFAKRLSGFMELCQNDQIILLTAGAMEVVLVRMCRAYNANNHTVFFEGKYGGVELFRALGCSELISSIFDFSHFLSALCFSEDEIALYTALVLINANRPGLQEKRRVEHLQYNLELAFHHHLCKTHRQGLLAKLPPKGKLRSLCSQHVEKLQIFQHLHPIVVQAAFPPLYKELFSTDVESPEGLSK
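Drosophila Schneider cells stably carrying a metallothionein-driven Gal4 DBD–ROR gamma fusion and a UAS-Photinus luciferase reporter were exposed to compound for 1 hr, then induced with copper sulfate (700 uM final) for 20 hr at ambient temperature before luminescence reading.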
Each line names hits and unclear results; the compound was inactive in the other large screens. This is a sample that favours compounds with a hit; in the whole collection about 6.4% have one here. Calls follow the shape of the dose curve; as a rule, active = well fitted curve in the direction sought with a large enough effect; inconclusive = small, poorly fitted or top-dose-only effect, or another doubt; inactive = no such curve, though single readings can be large; an effect the other way counts as inactive or inconclusive.

Cc1ccc(C2=C(c3ccc([N+](=O)[O-])cc3)C(=O)OC2)cc1C	none
C/C(=N\NC(=O)c1cccnc1)c1c(O)cc(C)oc1=O	none
O=C(CNC(=O)c1ccccc1Cl)N/N=C/c1ccc([N+](=O)[O-])s1	VP16 counter inconclusive, RORgamma inh 17.8µM
O=C(CN1CCN(c2ccccc2)CC1)Nc1nnc(-c2ccccc2)s1	RORgamma inh inconclusive
Cc1ccc(C)c(NC(=S)NCc2ccccc2)c1	VP16 counter 5.01µM, RORgamma inh 3.16µM (no result: KinaseGlo FLuc)
O=C(c1ccncc1)N1CCC2(CCN(Cc3nccs3)CC2)CC1	none
Cc1ccc(/C=N/n2c(-c3cccnc3)n[nH]c2=S)o1	none (no result: KinaseGlo FLuc)
O=C(CNC(=O)c1ccccc1Br)N/N=C/c1ccccc1O	VP16 counter inconclusive, RORgamma inh 3.2µM
O=C(Nc1nnc(CCc2ccccc2)s1)c1ccc(F)cc1	none (no result: KinaseGlo FLuc)
CCCCNC(=O)COC(=O)c1c2c(nc3ccccc13)/C(=C/c1cccs1)CC2	VP16 counter inconclusive, RORgamma inh inconclusive
COc1ccc(C[C@H]2COC(=O)[C@@H]2Cc2ccc(OC3OC(CO)C(O)C(O)C3O)c(OC)c2)cc1OC (some centres undefined)	RORgamma inh inconclusive
CCOc1ccccc1NC(=S)N1CCCc2ccccc21	none
COc1cc(/C=N/NC(=O)c2ccccn2)ccc1OC(=O)c1ccc(Br)cc1	none (no result: KinaseGlo FLuc)
CCN(CC(=O)NCCc1ccc(S(N)(=O)=O)cc1)Cc1nc2cc(OC)c(OC)cc2c(=O)[nH]1	none
CCOc1cc(C)c(S(=O)(=O)NC2CCCCC2)cc1C	VP16 counter 11µM
COc1cccc(-c2nnc(NC(=O)c3cccc(F)c3)o2)c1	VP16 counter 0.79µM, RORgamma inh 0.32µM (no result: KinaseGlo FLuc)
COc1ccc2[nH]cc(CCNc3nc(-c4ccccc4CN(C)C)nc4ccccc34)c2c1	none
CCCCC1(COC(=O)CCC(=O)O)C(=O)N(c2ccccc2)N(c2ccccc2)C1=O	none
N#C/C(=N/Nc1ccc([N+](=O)[O-])cc1)C(=N)N1CCCCC1	none
CCOC(=O)C(Cc1ccc(O)cc1)NC(=O)CNC(=O)C1CCCN1C(=O)OC(C)(C)C (centres undefined)	none (no result: KinaseGlo FLuc)
CCC(=O)N1N=C(c2cccs2)CC1c1ccc(C)cc1 (centres undefined)	none (no result: KinaseGlo FLuc)
COc1cccc(CNC(=O)CCC2CCCN(C(=O)c3cc(C4CC4)[nH]n3)C2)c1 (centres undefined)	VP16 counter inconclusive (no result: KinaseGlo FLuc)
O=C(NCc1cccs1)c1ccc(CS(=O)Cc2cccc(Cl)c2)o1 (centres undefined)	none (no result: KinaseGlo FLuc)
O=C1NC(c2ccccn2)Nc2sc3c(c21)CCC3 (centres undefined)	VP16 counter inconclusive, RORgamma inh 14.1µM
COc1cccc(/C=C2\SC(=S)N(CCCC(=O)N3CCCCC3CCO)C2=O)c1 (centres undefined)	VP16 counter 2.8µM, RORgamma inh 3.5µM (no result: KinaseGlo FLuc)
CCOC(=O)CSc1ccc(-c2nc3ccccc3[nH]2)cn1	none
CN(C)c1ncnc(N(C)C)c1[N+](=O)[O-]	none (no result: KinaseGlo FLuc)
O=C(c1ccc(Cl)cc1)C1CCN(C(=O)c2ccc(F)cc2)CC1	VP16 counter inconclusive (no result: KinaseGlo FLuc)
CC(=O)NNC(=O)CC(=O)Nc1nc(C23CC4CC(CC(C4)C2)C3)cs1	none
Cc1ccnc(Nc2nc(-c3ccc(O)cc3O)cs2)c1	VP16 counter 2.24µM, RORgamma inh 0.708µM (no result: KinaseGlo FLuc)
CCOC(=O)N1CCN(C(=S)NC(=O)c2cc(Br)ccc2Cl)CC1	VP16 counter 5µM, RORgamma inh 0.89µM
CC(=O)N[C@H]1[C@H](Oc2ccc3c(c2)CCC2C3CC[C@]3(C)C(=O)CCC23)O[C@H](CO)[C@@H](O)[C@@H]1O (some centres undefined)	none (no result: KinaseGlo FLuc)
CCOC(=O)N1CCN(C(=S)NC(=O)c2ccc(Br)cc2)CC1	VP16 counter 1.3µM, RORgamma inh 0.56µM
CCOC(=O)CNC(=O)CSc1nnc(NC(=O)c2ccc(C)cc2)s1	VP16 counter 6.3µM, RORgamma inh 5.6µM
Cc1ccc(S(=O)(=O)N/N=C\c2ccc3c(c2)OCO3)c(C)c1	none (no result: KinaseGlo FLuc)
NCCSS(=O)(=O)CCN	none (no result: VP16 counter, RORgamma inh)
O=C(NCc1ccccn1)c1ccc(Cl)c(NC2=NC3CS(=O)(=O)CC3S2)c1 (centres undefined)	none (no result: KinaseGlo FLuc)
O=C(/C=C/c1cn(-c2ccccc2)nc1-c1cccnc1)N1CCCC1	none
Cc1ccc(CNC(=O)CCc2c(C)nn(-c3ccc(N4CCOCC4)nn3)c2C)cc1	none (no result: KinaseGlo FLuc)
COc1cccc2c1C(CO)N1C(C#N)C3CC(C(=O)O)C(C1C2)N3C (centres undefined)	VP16 counter 10µM, RORgamma inh 7.1µM (no result: KinaseGlo FLuc)
CN1C(=O)C(Cl)(Cl)C(=O)c2ccccc21	VP16 counter inconclusive, RORgamma inh 11µM
COc1ccc(C(=O)NC(=S)NCc2ccc(-c3nc4ccccc4o3)cc2)cc1OC	VP16 counter 2.5µM, RORgamma inh 1.3µM
O=C(Nc1ccccc1-c1ccccc1)C(c1ccccc1)c1ccccc1	none
Cc1oc2cc3oc(=O)c(CCC(=O)NCCCn4ccnc4)c(C)c3cc2c1C	none (no result: KinaseGlo FLuc)
NNC(=S)NCc1ccc2c(c1)OCO2	VP16 counter 8.9µM, RORgamma inh 7.9µM
Cc1cccc(NC(=O)c2cc3ccccc3oc2=O)c1	VP16 counter inconclusive, RORgamma inh 2.82µM (no result: KinaseGlo FLuc)
CCc1ccccc1Nc1nc2ccccc2n1CC	VP16 counter inconclusive, RORgamma inh 14µM
CC/C=C\CC[C@H](OC(=O)c1ccc(Br)cc1)C1=CCCCC1=O	none (no result: KinaseGlo FLuc)
COc1cccc(/C=C/C(=O)Nc2cccc(C(C)=O)c2)c1OC	VP16 counter inconclusive, RORgamma inh 1.4µM
COc1cnc(-c2ccccc2)nc1Oc1ccccc1C	none
Cc1cccc(/N=C2/NC(=O)C(Cc3ccccc3)S2)n1 (centres undefined)	none
O=C(c1cccc(F)c1)N1CCCc2ccccc21	none (no result: KinaseGlo FLuc)
COc1ccc2c(C)cc3nncn3c2c1	none
COc1ccc(NC(=O)Cn2nc(C(=O)O)c3ccccc3c2=O)cc1Cl	none (no result: KinaseGlo FLuc)
COc1ccc(CC2S/C(=N/N=C/c3ccc(O)cc3)NC2=O)cc1 (centres undefined)	none
CCCc1cc(-c2n[nH]c(=S)n2-c2cccc(C)c2)cs1	VP16 counter inconclusive, RORgamma inh 1.4µM
C[C@@](N)(/C=C\c1ccccc1)C(=O)O	none (no result: VP16 counter, RORgamma inh)
Cc1oc2c(C)c3oc(=O)c(CCC(=O)N4CCC(C(=O)NCCC(=O)O)(c5ccccc5)CC4)c(C)c3cc2c1C	none (no result: KinaseGlo FLuc)
C/C(=N\NC(=O)C1CC1)c1ccc(OC(F)F)cc1OC(F)F	RORgamma inh inconclusive (no result: KinaseGlo FLuc)
CCCCC1(Cc2ccc([N+](=O)[O-])cc2)C(=O)N(c2ccccc2)N(c2ccccc2)C1=O	VP16 counter 7.08µM, RORgamma inh inconclusive
CCOc1ccc(S(=O)(=O)N(CC)CC)cc1NS(=O)(=O)c1ccc(F)c(F)c1F	none
CCOc1ccc(/C=N/NC(=O)c2cccc3ccccc23)c(OCC)c1	none (no result: KinaseGlo FLuc)
Cc1ccc2[nH]c(=O)c(CN(Cc3ccccc3)C(=S)NCCCN(C)C)cc2c1	VP16 counter inconclusive, KinaseGlo FLuc 12.6µM, RORgamma inh inconclusive
S=C1NC[C@H](Cc2ccccc2)N1CCCCC1CCCCC1	VP16 counter 5µM, RORgamma inh 0.71µM (no result: KinaseGlo FLuc)
COc1c2ccccc2nc2occc12	RORgamma inh inconclusive
COCCn1c(C)c(C)c(S(=O)(=O)c2ccccc2)c1N	none (no result: KinaseGlo FLuc)
Cc1ccc(NC(=S)NC(=O)c2c(-c3ccccc3Cl)noc2C)cc1	VP16 counter 11.2µM, RORgamma inh 3.98µM
Cc1ccc(NC(=S)NCC(O)c2ccccc2)c(C)c1 (centres undefined)	none (no result: KinaseGlo FLuc)
COc1cc(OC)cc(-c2nnc(SCC(=O)Nc3cccc(C(=O)O)c3)s2)c1	none
N#CCC(=O)NN	none (no result: KinaseGlo FLuc)
